Screening data from PubChem.
M1 ag – activates human CHRM1 receptor | activation, % at 3 µM | CHO-K1 hM1, Fluo-8 calcium fluorescence, agonist mode; 0% DMSO, 100% acetylcholine EC100 | P11229 | AID 588814 | 0.33% of 360,000 active;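 active = activation above the run's mean compound activation plus 3 SD, cut at about 16% in these data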;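 also: peak over basal fluorescence ratio within a 140 s kinetic read after compound addition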
Target sequence (P11229 whole entry, looked up): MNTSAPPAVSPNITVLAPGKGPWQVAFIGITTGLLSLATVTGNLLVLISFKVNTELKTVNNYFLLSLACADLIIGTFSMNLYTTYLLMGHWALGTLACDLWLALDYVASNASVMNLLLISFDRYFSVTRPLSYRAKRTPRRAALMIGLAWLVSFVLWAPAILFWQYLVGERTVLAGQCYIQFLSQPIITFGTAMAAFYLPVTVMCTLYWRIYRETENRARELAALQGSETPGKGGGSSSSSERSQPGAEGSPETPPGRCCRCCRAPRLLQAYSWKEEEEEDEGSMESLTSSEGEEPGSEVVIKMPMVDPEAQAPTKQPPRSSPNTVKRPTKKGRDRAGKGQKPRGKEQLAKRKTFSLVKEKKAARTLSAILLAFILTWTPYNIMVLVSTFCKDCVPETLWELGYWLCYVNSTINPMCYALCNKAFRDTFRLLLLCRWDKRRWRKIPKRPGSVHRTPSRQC
M1 ag parental – M1 agonist counterscreen hit in parental CHO-K1 cells; 0.48% of 360,000 active; Fluo-8 calcium fluorescence; scaled to maximal ATP response, vehicle zero; activation, % at 3 µM; AID 602248; in the data active = activation above about 15%;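 also: untransfected CHO-K1 host cells lacking M1 receptor as counterscreen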
M1 PAM – potentiates human M1 receptor response to acetylcholine. P11229. CHO-K1 hM1, Fluo-8 calcium fluorescence, ACh EC20; 0% = ACh EC20, 100% = maximal ACh. activation, % at 3 µM. 0.088% of 360,000 active; in the data active = activation above about 19%, passing the limit was not always enough
CHO-K1 Ca antag – M1 antagonist counterscreen hit in parental CHO-K1 cells; ATP-induced calcium, Fluo-8 fluorescence; inhibition, % at 3 µM; 0.6% of 360,000 active; AID 602250;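 active = inhibition above a per-plate cutoff, the plate's mean sample inhibition plus 3 SD, cut at about 24% in these data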
M1 antag – antagonists of human M1 muscarinic receptor. P11229. CHO-K1 hM1, Fluo-8 calcium fluorescence, ACh EC80 antagonist. inhibition, % at 3 µM. 1.3% of 360,000 active;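 active = percent inhibition above its own plate's cutoff, namely the mean of that plate's compound wells plus 3 SD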;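 also: peak over basal fluorescence ratio during 140 s after agonist addition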
M1 PAM parental – M1 PAM counterscreen hit in parental CHO-K1 cells; ATP EC20, Fluo-8 calcium fluorescence; 0% at ATP EC20, 100% at ATP max; activation, % at 3 µM; 0.02% of 360,000 active;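 active = activation above the run cutoff, the mean activation of all test compounds plus 3 SD, cut at about 40% in these data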;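 also: peak over basal fluorescence ratio in a 140 s read after ATP addition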
Numbers stand for hits. A selection: hits, their analogues and other compounds. The true share with any hit is near 2.3%.

What do the screens show for `COC(=O)N(C)C[C@@H]1OCc2cn(nn2)CCCC(=O)N([C@@H](C)CO)C[C@H]1C`?
M1 ag: inactive; M1 ag parental: inactive; M1 PAM: inactive; CHO-K1 Ca antag: inactive; M1 antag: inactive; M1 PAM parental: inactive

How did COC(=O)CCCCCCCCC(O)C[N+]1(C)CCOCC1 (centres undefined) do in these assays?
M1 ag: inactive; M1 ag parental: inactive; M1 PAM: inactive; CHO-K1 Ca antag: inactive; M1 antag: inactive; M1 PAM parental: inactive

What do the screens show for `CC(C)N(CC#CCC1(O)c2ccccc2-c2ccccc21)CCO`?
M1 ag: inactive; M1 ag parental: inactive; M1 PAM: inactive; CHO-K1 Ca antag: inactive; M1 antag: inactive; M1 PAM parental: inactive

Results for c1ccc2c(c1)CCc1ccccc1C2=C1CCNCC1 ?
M1 ag: inactive; M1 ag parental: inactive; M1 PAM: inactive; CHO-K1 Ca antag: inactive; M1 antag: 100; M1 PAM parental: inactive

How did C=CCNC(=O)c1ccc(CN2CCC(Cc3ccccc3)CC2)cc1 do in these assays?
M1 ag: inactive; M1 ag parental: inactive; M1 PAM: inactive; CHO-K1 Ca antag: inactive; M1 antag: 74.0; M1 PAM parental: inactive

What do the screens show for `CN1CCN(c2ccc(NC(=O)COc3ccccc3[N+](=O)[O-])cc2)CC1`?
M1 ag: inactive; M1 ag parental: inactive; M1 PAM: inactive; CHO-K1 Ca antag: inactive; M1 antag: inactive; M1 PAM parental: inactive

What do the screens show for `Cc1ccc2ccccc2c1C(O)c1ncc(-c2ccc(F)cc2)[nH]1` (centres undefined)?
M1 ag: inactive; M1 ag parental: inactive; M1 PAM: inactive; CHO-K1 Ca antag: inactive; M1 antag: inactive; M1 PAM parental: inactive

What do the screens show for `C=CCN(C(=O)CN1CCOCC1)c1nc(C)c(-c2ccccc2)s1`?
M1 ag: inactive; M1 ag parental: inactive; M1 PAM: inactive; CHO-K1 Ca antag: inactive; M1 antag: inactive; M1 PAM parental: inactive

How did NC(=NCc1ccc2c(c1)OCO2)NC(=O)c1ccccc1 do in these assays?
M1 ag: inactive; M1 ag parental: inactive; M1 PAM: inactive; CHO-K1 Ca antag: inactive; M1 antag: 24.4; M1 PAM parental: inactive

Results for COc1cccc(OCc2cc(C(=O)N3CCC(c4ccncc4)CC3)no2)c1 ?
M1 ag: inactive; M1 ag parental: inactive; M1 PAM: inactive; CHO-K1 Ca antag: inactive; M1 antag: inactive; M1 PAM parental: inactive

Results for CCN(CC)C(CNC(=O)CSc1nnnn1-c1ccc(C)c(C)c1)c1ccco1 (centres undefined) ?
M1 ag: inactive; M1 ag parental: inactive; M1 PAM: inactive; CHO-K1 Ca antag: inactive; M1 antag: inactive; M1 PAM parental: inactive

What do the screens show for `C/C(=N\Nc1nc2ccc(Cl)cc2o1)c1ccccc1`?
M1 ag: inactive; M1 ag parental: inactive; M1 PAM: inactive; CHO-K1 Ca antag: inactive; M1 antag: inactive; M1 PAM parental: inactive

What do the screens show for `NCCCCCc1nnc(SCc2ccc(Cl)c(Cl)c2)o1`?
M1 ag: inactive; M1 ag parental: inactive; M1 PAM: inactive; CHO-K1 Ca antag: inactive; M1 antag: 47.8; M1 PAM parental: inactive

What do the screens show for `Cc1sc2ncnc(NCCCN3CCCC3=O)c2c1C`?
M1 ag: inactive; M1 ag parental: 17.6; M1 PAM: inactive; CHO-K1 Ca antag: inactive; M1 antag: inactive; M1 PAM parental: inactive

Results for COc1ccc(NC(=O)CSCC(=O)N2c3ccccc3CCc3ccccc32)cc1 ?
M1 ag: inactive; M1 ag parental: 19.0; M1 PAM: inactive; CHO-K1 Ca antag: inactive; M1 antag: inactive; M1 PAM parental: inactive

What do the screens show for `CCN(CC#CCC(O)(c1ccccc1)c1ccccc1)C(C)C`?
M1 ag: inactive; M1 ag parental: inactive; M1 PAM: inactive; CHO-K1 Ca antag: inactive; M1 antag: 82; M1 PAM parental: inactive

Results for O=C(N/N=C/CCc1ccccc1)c1ccc(CN2c3cccc4cccc(c34)S2(=O)=O)cc1 ?
M1 ag: 21.0; M1 ag parental: inactive; M1 PAM: inactive; CHO-K1 Ca antag: inactive; M1 antag: inactive; M1 PAM parental: inactive

Results for CC(C)c1ccc(NC(=O)[C@@H](C)NC(=O)[C@@H]2Cc3ccccc3CN2)cc1 ?
M1 ag: inactive; M1 ag parental: inactive; M1 PAM: inactive; CHO-K1 Ca antag: inactive; M1 antag: 37.4; M1 PAM parental: inactive

What do the screens show for `COc1ccc(C(=O)C2CCCN(C/C=C/c3ccccc3OC)C2)c(OC)c1` (centres undefined)?
M1 ag: inactive; M1 ag parental: inactive; M1 PAM: inactive; CHO-K1 Ca antag: inactive; M1 antag: 51; M1 PAM parental: inactive

Results for Clc1ccc(CN2CCc3c([nH]c4ccccc34)C2)cc1Cl ?
M1 ag: inactive; M1 ag parental: inactive; M1 PAM: inactive; CHO-K1 Ca antag: inactive; M1 antag: inactive; M1 PAM parental: inactive

How did CCCC(=O)N1CCC1(C)C(=O)Nc1ccc2nccnc2c1 (centres undefined) do in these assays?
M1 ag: inactive; M1 ag parental: inactive; M1 PAM: inactive; CHO-K1 Ca antag: inactive; M1 antag: inactive; M1 PAM parental: inactive

How did Cn1cc(S(=O)(=O)N2CCc3ccccc32)cc1C(=O)NC(C)(C)C do in these assays?
M1 ag: inactive; M1 ag parental: inactive; M1 PAM: inactive; CHO-K1 Ca antag: 26.0; M1 antag: 31.6; M1 PAM parental: inactive

Results for CC1=C(C(=O)Nc2cccc(F)c2)C(c2ccsc2)C2=C(CC(C)(C)CC2=O)N1 (centres undefined) ?
M1 ag: inactive; M1 ag parental: inactive; M1 PAM: inactive; CHO-K1 Ca antag: inactive; M1 antag: inactive; M1 PAM parental: inactive

Results for C=CCn1c(C(O)c2ccccc2)nc2ccccc21 (centres undefined) ?
M1 ag: inactive; M1 ag parental: inactive; M1 PAM: inactive; CHO-K1 Ca antag: inactive; M1 antag: inactive; M1 PAM parental: inactive

What do the screens show for `CC1CCCC(C)N1CC(O)COc1ccc(Cl)cc1` (centres undefined)?
M1 ag: inactive; M1 ag parental: inactive; M1 PAM: inactive; CHO-K1 Ca antag: inactive; M1 antag: inactive; M1 PAM parental: inactive

What do the screens show for `O=C(Nc1ccc(F)c(Cl)c1)c1ccccc1NC(=O)C1CCCCC1C(=O)O` (centres undefined)?
M1 ag: inactive; M1 ag parental: inactive; M1 PAM: inactive; CHO-K1 Ca antag: 26; M1 antag: inactive; M1 PAM parental: inactive

What do the screens show for `COc1ccc(CCNC(=O)c2ccc(CN3CCC(Cc4ccccc4)CC3)cc2)cc1`?
M1 ag: inactive; M1 ag parental: inactive; M1 PAM: inactive; CHO-K1 Ca antag: inactive; M1 antag: inactive; M1 PAM parental: inactive

What do the screens show for `O=C(NN1C(=O)/C(=C\c2cccnc2)SC1=S)c1ccco1`?
M1 ag: inactive; M1 ag parental: inactive; M1 PAM: inactive; CHO-K1 Ca antag: inactive; M1 antag: inactive; M1 PAM parental: inactive

How did CCn1c(=O)c(C(=O)NNC(=O)c2ccccc2Cl)c(O)c2ccccc21 do in these assays?
M1 ag: 17.5; M1 ag parental: 35.1; M1 PAM: inactive; CHO-K1 Ca antag: inactive; M1 antag: inactive; M1 PAM parental: inactive

Results for CN1CCN(C2Cc3ccccc3Sc3ccc(Cl)cc32)CC1 (centres undefined) ?
M1 ag: inactive; M1 ag parental: inactive; M1 PAM: inactive; CHO-K1 Ca antag: inactive; M1 antag: inactive; M1 PAM parental: inactive
